{"source": "PubChem BioAssay (NCATS)", "note": "Records with an inconclusive call do not appear. Entries that show only a call come without a potency. Activity calls are given as the source filed them. Calls follow the shape of the dose curve; as a rule, active = well fitted cell-killing curve with a large enough effect; inconclusive = small, poorly fitted or top-dose-only effect, or effect the other way; inactive = flat fitted curve, though single readings scatter.", "data": [{"system": "PA-1", "assay": "Primary qHTS to identify gynecologic anti-cancer compounds using libraries of approved drugs and bioactive compounds (AID 1345084); also: nearly all actives have a fitted effect of over 55% in size", "settings": "Gynecologic cancer cell panel viability, ATPlite luminescence, 48 h; series mostly up to 57.5 µM", "how_it_was_run": "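48 h compound exposure at 37 C, 5% CO2; five-point qHTS. ATPlite luminescence readout of cell ATP.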", "values": [{"smiles": "CC(NC(C)(C)C)C(=O)c1cccc(Cl)c1", "note": "(centres undefined)", "Potency": "inactive"}, {"smiles": "COP(=S)(OC)SCN1C(=O)c2ccccc2C1=O", "Potency": "inactive"}, {"smiles": "CC(C)(C)c1ccc(O)cc1", "Potency": "inactive"}, {"smiles": "CC(C)NC(C)C", "Potency": "inactive"}, {"smiles": "O=C(O)CCCc1ccc(N(CCCl)CCCl)cc1", "Potency": "inactive"}, {"smiles": "Clc1cccc(SC2CCNCC2)n1", "Potency": "inactive"}, {"smiles": "CCc1cc2c(s1)-n1c(C)nnc1CN=C2c1ccccc1Cl", "Potency": "inactive"}, {"smiles": "NC(=O)c1cc([N+](=O)[O-])cc([N+](=O)[O-])c1", "Potency": "inactive"}, {"smiles": "CN1CC[C@]23c4c5ccc(O)c4O[C@H]2[C@@H](O)C=C[C@H]3[C@H]1C5", "Potency": "inactive"}, {"smiles": "NNc1ccccc1", "Potency": "inactive"}, {"smiles": "C[C@]12CCC(=O)C=C1CC[C@@H]1[C@@H]2CC[C@@]2(C)[C@H]1CC[C@]2(C)O", "Potency": "inactive"}, {"smiles": "CCCCC/C=C\\C/C=C\\C/C=C\\C/C=C\\CCCC(=O)NCC(=O)O", "Potency": "inactive"}, {"smiles": "Nc1ccccc1", "Potency": "inactive"}, {"smiles": "CNCC(=O)c1ccc(O)c(O)c1", "Potency": "inactive"}, {"smiles": "COc1c2c(cc3c1OCO3)CCN(C)C2", "Potency": "inactive"}, {"smiles": "CN1C(=O)CCS(=O)(=O)C1c1ccc(Cl)cc1", "note": "(centres undefined)", "Potency": "inactive"}, {"smiles": "C[C@]12CC[C@@H]3c4ccc(OC(=O)N(CCCl)CCCl)cc4CC[C@H]3[C@@H]1CC[C@@H]2OP(=O)(O)O", "Potency": "inactive"}, {"smiles": "O=C1CN=C(c2ccccc2)c2cc([N+](=O)[O-])ccc2N1", "Potency": "inactive"}, {"smiles": "CC(Cc1ccccc1)NCCn1cnc2c1c(=O)n(C)c(=O)n2C", "note": "(centres undefined)", "Potency": "inactive"}, {"smiles": "CCN[C@@H](C)Cc1ccccc1", "Potency": "inactive"}, {"smiles": "CCC1(c2ccc(N)cc2)CCC(=O)NC1=O", "note": "(centres undefined)", "Potency": "inactive"}, {"smiles": "O=C(O)c1ccc(=O)[nH]c1", "Potency": "inactive"}, {"smiles": "O=c1c(C2CC(c3ccc(-c4ccc(Br)cc4)cc3)Cc3ccccc32)c(O)sc2ccccc12", "note": "(centres undefined)", "Potency": "inactive"}, {"smiles": "COc1cc(OC)c(OC)cc1C=O", "Potency": "inactive"}, {"smiles": "Nc1nc(N)nc(NC2CC2)n1", "Potency": "inactive"}, {"smiles": "O=C(CCCN1CCC2(CC1)C(=O)NCN2c1ccccc1)c1ccc(F)cc1", "Potency": "inactive"}, {"smiles": "NCCc1ccc(O)cc1", "Potency": "inactive"}, {"smiles": "C=CCN1C[C@H](C)N([C@H](c2ccc(C(=O)N(CC)CC)cc2)c2cccc(OC)c2)C[C@H]1C", "Potency": "inactive"}, {"smiles": "[N-]=[N+]=CC(=O)OC[C@H](N)C(=O)O", "Potency": "inactive"}, {"smiles": "CC(C)N(CCC(C(N)=O)(c1ccccc1)c1ccccn1)C(C)C", "note": "(centres undefined)", "Potency": "inactive"}, {"smiles": "CC(C)c1cccc(C(C)C)c1O", "Potency": "inactive"}, {"smiles": "CN1CCC(O)(c2ccc(F)cc2)C(C(=O)c2ccc(F)cc2)C1", "note": "(centres undefined)", "Potency": "inactive"}, {"smiles": "O=C1c2ccccc2C(=O)c2ccccc21", "Potency": "inactive"}, {"smiles": "COc1ccc2c3c1O[C@H]1[C@H](O)CC[C@H]4[C@@H](C2)N(C)CC[C@@]341", "Potency": "inactive"}]}]}
